Results filed as inconclusive are left out. Activity calls are given as the source filed them. The calls were made as follows, unless noted: active = hit-call score of the fitted dose curve at least 0.9, where 1 is the maximum; inactive = score below 0.9.
Columns and labels:
[1] = target: Nucleoli Translocation, AR (gene 367) (UniProt P10275); assay: UPITT_HCI_U2OS_AR_TIF2_Nucleoli_Antagonist: University of Pittsburgh U2OS Androgen Receptor-Transcriptional Intermediary Factor 2 (AR-TIF2) Antagonism High Content Imaging Assay for Nucleoli Translocation (AID 2283997; active = hit-call score of the fitted dose curve at least 0.9, where 1 is the maximum)
Chain of Nucleoli Translocation, AR (gene 367) (P10275 whole entry, looked up): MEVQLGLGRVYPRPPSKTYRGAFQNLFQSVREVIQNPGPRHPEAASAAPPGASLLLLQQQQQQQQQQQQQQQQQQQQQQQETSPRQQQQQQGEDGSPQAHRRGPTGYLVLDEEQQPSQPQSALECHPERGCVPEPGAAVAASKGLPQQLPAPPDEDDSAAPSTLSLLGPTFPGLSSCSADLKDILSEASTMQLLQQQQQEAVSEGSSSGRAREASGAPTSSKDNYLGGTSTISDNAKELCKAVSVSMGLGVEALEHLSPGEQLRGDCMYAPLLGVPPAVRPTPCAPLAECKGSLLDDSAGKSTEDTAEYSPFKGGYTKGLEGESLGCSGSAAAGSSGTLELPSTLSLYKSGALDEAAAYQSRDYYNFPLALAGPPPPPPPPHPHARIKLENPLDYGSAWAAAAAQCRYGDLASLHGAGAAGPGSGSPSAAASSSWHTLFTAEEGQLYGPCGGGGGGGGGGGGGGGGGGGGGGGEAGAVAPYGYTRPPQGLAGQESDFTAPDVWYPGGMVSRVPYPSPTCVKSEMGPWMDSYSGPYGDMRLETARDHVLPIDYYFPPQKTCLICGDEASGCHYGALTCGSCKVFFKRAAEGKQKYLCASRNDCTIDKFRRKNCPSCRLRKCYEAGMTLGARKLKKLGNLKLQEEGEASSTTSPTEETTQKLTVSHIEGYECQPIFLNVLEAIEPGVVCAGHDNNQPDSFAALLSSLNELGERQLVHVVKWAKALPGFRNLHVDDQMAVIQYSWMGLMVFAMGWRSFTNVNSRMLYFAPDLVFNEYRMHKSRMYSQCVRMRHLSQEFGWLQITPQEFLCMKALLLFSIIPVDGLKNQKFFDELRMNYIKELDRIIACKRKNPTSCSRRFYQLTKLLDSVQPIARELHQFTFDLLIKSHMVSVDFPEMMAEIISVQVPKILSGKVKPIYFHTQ
In short: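 U2OS cells expressing RFP-tagged human AR and GFP-tagged TIF2 were imaged by high-content fluorescence microscopy for red AR signal in the nucleolar region. Compounds were screened at 20 uM final (0.2% DMSO), with activity fitted relative to DHT as baseline.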

[2] = target: Nucleoli Translocation, AR (gene 367) (UniProt P10275); assay: UPITT_HCI_U2OS_AR_TIF2_Nucleoli_Agonist: University of Pittsburgh U2OS Androgen Receptor-Transcriptional Intermediary Factor 2 (AR-TIF2) Agonism High Content Imaging Assay for Nucleoli Translocation (AID 2283998; active = hit-call score of the fitted dose curve at least 0.9, where 1 is the maximum)
In short: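 U2OS cells expressing RFP-tagged human AR and GFP-tagged TIF2; red fluorescence in nucleoli quantified by high-content imaging. Primary screen at 20 uM final (0.2% DMSO); concentration-response 0.195–50 uM (0.5% DMSO), fitted upward versus DMSO.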

[3] = target: Ratio of Nucleoli Translocation and Cytoplasm, AR (gene 367) (UniProt P10275); assay: UPITT_HCI_U2OS_AR_TIF2_Nucleoli_Cytoplasm_Ratio_Antagonist: University of Pittsburgh U2OS Androgen Receptor-Transcriptional Intermediary Factor 2 (AR-TIF2) Antagonism High Content Imaging Assay for Ratio of Nucleoli Translocation and Cytoplasm (AID 2283999; active = hit-call score of the fitted dose curve at least 0.9, where 1 is the maximum;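 also: antagonists lower the DHT-driven ratio of nucleolar to cytoplasmic red signal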)
Chain of Ratio of Nucleoli Translocation and Cytoplasm, AR (gene 367) (P10275 whole entry, looked up): as above
In short: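 U2OS cells co-expressing RFP-tagged human AR and GFP-tagged TIF2, antagonist mode with DHT as baseline. Nucleolar-to-cytoplasmic red fluorescence ratio imaged by high-content microscopy; final compound 20 uM (0.2% DMSO) primary, 0.195–50 uM (0.5% DMSO) concentration-response.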

[4] = target: Ratio of Nucleoli Translocation and Cytoplasm, AR (gene 367) (UniProt P10275); assay: UPITT_HCI_U2OS_AR_TIF2_Nucleoli_Cytoplasm_Ratio_Agonist: University of Pittsburgh U2OS Androgen Receptor-Transcriptional Intermediary Factor 2 (AR-TIF2) Agonism High Content Imaging Assay for Ratio of Nucleoli Translocation and Cytoplasm (AID 2284000; active = hit-call score of the fitted dose curve at least 0.9, where 1 is the maximum;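 also: hits raise the red nucleolar to cytoplasm ratio above vehicle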)
In short: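 U2OS cells expressing RFP-tagged human AR and GFP-tagged TIF2 were imaged by high-content fluorescence microscopy. The endpoint is the ratio of nucleolar to cytoplasmic red fluorescence, fitted for gain of signal relative to DMSO. Concentration-response spanned 0.195 to 50 uM final (0.5% DMSO).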

[5] = CCTE_Harrill_HTTr_Viability_MCF7: CCTE's 6-hour Cell Viability Assessment for the High-Throughput Transcriptomics (HTTr) Platform, in MCF-7 cells cultured in DMEM + 10% fetal bovine serum, Harrill Lab (AID 2284010)
In short: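 MCF-7 cells in DMEM + 10% FBS, 384-well, exposed 6 h to an eight-point dilution series. Membrane integrity scored by high-content imaging of propidium iodide exclusion; bidirectional fit versus DMSO.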

[6] = CCTE_Harrill_HTTr_Apoptosis_MCF7: CCTE's 6-hour Apoptosis Assessment for the High-Throughput Transcriptomics (HTTr) Platform, in MCF-7 cells cultured in DMEM + 10% fetal bovine serum, Harrill Lab (AID 2284011)
In short: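 MCF-7 cells in DMEM + 10% FBS exposed 6 h to chemicals over an eight-point dilution series. Caspase-3/7 activation imaged by high-content CellEvent Green staining; fitted bidirectionally versus DMSO.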

[7] = tested on: DIO1 (gene 1733); assay: CCTE_GLTED_hDIO1: CCTE's human Deiodinase 1 (DIO1) Inhibition Assay, Great Lakes Toxicology and Ecology Division (GLTED) Lab (AID 2283987; active = hit-call score of the fitted dose curve at least 0.9, where 1 is the maximum;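 also: isolated human DIO1 enzyme in a cell-free setup rather than cells; enzyme activity read as free iodide liberated from substrate via Sandell-Kolthoff colorimetry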)
In short: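 Cell-free human DIO1 enzyme incubated 3 h with test chemical; iodide freed from substrate then measured by Sandell-Kolthoff absorbance. Run in triplicate; loss of signal relative to DMSO taken as inhibition.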

[8] = CCTE_Harrill_HTTr_CellCount_MCF7: CCTE's Cell Proliferation Assessment for the High-Throughput Transcriptomics (HTTr) Platform, Harrill Lab (AID 2284012; active = hit-call score of the fitted dose curve at least 0.9, where 1 is the maximum;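 also: cells exposed to compound for six hours; intended direction is loss of nuclei count meaning fewer cells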)
In short: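 MCF7 cells exposed 6 hours to an eight-point dilution series; Hoechst-stained nuclei counted by high-content imaging. Bidirectional curve fitting against DMSO baseline.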

[9] = TOX21_TR_RXR_BLA_Agonist_Followup_viability: Viability Assessment in the Tox21 Thyroid Hormone Receptor beta Retinoid X Receptor alpha (RXRa) Agonism Beta-lactamase (BLA) Follow-Up Assay (AID 2283970; active = hit-call score of the fitted dose curve at least 0.9, where 1 is the maximum)
In short: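 RXRa-UAS-bla HEK293T cells, 2,500/well in phenol red-free DMEM with 2% charcoal-stripped FBS, dosed for 16 h at 37C. Viability measured by CellTiter-Glo ATP luminescence; fitted bidirectionally against DMSO baseline, loss of signal indicating cytotoxicity.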

[10] = target: Retinoic acid receptor RXR-alpha (Homo sapiens) (UniProt P19793); assay: TOX21_TR_RXR_BLA_Agonist_Followup_ratio: Tox21 Thyroid Hormone Receptor beta Retinoid X Receptor alpha (RXRa) Agonism Beta-lactamase (BLA) Follow-Up Assay, Ratio (AID 2283968; active = hit-call score of the fitted dose curve at least 0.9, where 1 is the maximum)
Chain of Retinoic acid receptor RXR-alpha (Homo sapiens) (P19793 whole entry, looked up): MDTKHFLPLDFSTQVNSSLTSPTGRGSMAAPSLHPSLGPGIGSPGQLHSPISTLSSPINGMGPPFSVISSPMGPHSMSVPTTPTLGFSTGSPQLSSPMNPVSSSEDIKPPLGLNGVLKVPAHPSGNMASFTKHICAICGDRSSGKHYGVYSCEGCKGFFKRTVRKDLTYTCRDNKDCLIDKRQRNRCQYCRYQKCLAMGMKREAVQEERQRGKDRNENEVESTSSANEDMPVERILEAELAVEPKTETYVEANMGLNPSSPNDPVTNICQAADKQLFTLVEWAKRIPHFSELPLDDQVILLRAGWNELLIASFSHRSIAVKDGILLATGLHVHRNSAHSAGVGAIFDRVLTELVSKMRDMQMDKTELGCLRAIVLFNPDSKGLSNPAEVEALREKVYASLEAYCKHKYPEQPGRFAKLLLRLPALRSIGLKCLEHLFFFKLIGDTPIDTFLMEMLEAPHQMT
In short: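 RXRa-UAS-bla HEK293T cells, 5 h attachment at 37C/5% CO2, then 11 concentrations in triplicate for 16 h; 9-cis retinoic acid positive control. FRET-B/GCCF4-AM substrate 2 h at room temperature; 460:530 nm ratio, fitted for gain versus DMSO.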

[11] = CCTE_Shafer_MEA_acute_spike_number: CCTE's Neural Acute Assay for Total Number of Spikes, Shafer Lab (AID 2284008);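 as to AC50: curve fitted for decrease in spike count so AC50 reflects inhibitors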
In short: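 Rat primary cortical neurons on 48-well MEA plates, DIV 13 or 15, at 37 C. 40 min baseline then 40 min with compound (0.03-40 uM); spikes detected at 8x rms noise, expressed as percent change from baseline.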

[12] = CCTE_Shafer_MEA_acute_firing_rate_mean: CCTE's Neural Acute Assay for Mean Firing Rate, Shafer Lab (AID 2284009);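 also: analyzed for loss of signal so actives lower firing rate relative to DMSO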
In short: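 Read-out: well-mean spike rate (spikes/recording length/electrodes), % change from 40 min pre-dose baseline to 40 min with compound. Rat cortical cultures, DIV 13 or 15, 37 C; 0.03-40 uM; DMSO as negative control.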

[13] = CCTE_Shafer_MEA_acute_burst_number: CCTE's Neural Acute Assay for Single-Electrode Bursts, Shafer Lab (AID 2284013)
In short: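 Rat cortical cultures, DIV 13/15; 40 min baseline, then 40 min with compound 0.03-40 uM, 37 C. Spikes: 300-5000 Hz band-pass, threshold 8x rms noise. Readout = % change in single-electrode bursts vs baseline, loss-of-signal fit.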

[14] = CCTE_Shafer_MEA_acute_burst_duration_mean: CCTE's Neural Acute Assay for Mean Burst Duration, Shafer Lab (AID 2284014);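 also: hits are decreases in mean burst duration relative to DMSO controls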
In short: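 Primary rat cortical neurons on 16-electrode MEA wells, treated on DIV 13 or 15 with compound (0.03-40 uM; ≥3 wells each). 40-min baseline and 40-min exposure recordings at 37 C; percent change in mean burst duration per well versus DMSO.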

[15] = CCTE_Shafer_MEA_acute_interburst_interval_mean: CCTE's Neural Acute Assay for Mean Interburst Interval, Shafer Lab (AID 2284016);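 also: percent change of mean interburst interval versus each well's own pre-dose baseline; curves fitted for decrease in interburst interval relative to DMSO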
In short: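 MEA recording of spontaneous network bursting in primary rat cortical cultures; mean interburst interval was compared before and after a 40-min compound exposure (0.03-40 uM) and expressed as percent change, relative to DMSO.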

[16] = CCTE_Shafer_MEA_acute_burst_percentage_mean: CCTE's Neural Acute Assay for Percentage of Spikes in a Burst, Shafer Lab (AID 2284017);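 as to AC50: curve fitted for loss of signal so potency reflects decreased burst percentage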
In short: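 Compounds were tested at 0.03-40 uM on primary rat cortical neuron networks grown over microelectrodes, with at least three wells per compound. Spontaneous firing was recorded for 40 min before and 40 min after dosing, and the change in burst percentage was computed per well.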

[17] = CCTE_Shafer_MEA_acute_burst_percentage_std: CCTE's Neural Acute Assay for Standard Deviation of Burst Percentage, Shafer Lab (AID 2284018);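 also: fitted in the negative direction so actives lower burst percentage SD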
In short: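 Primary rat cortical neurons on 16-electrode MEA wells were recorded 40 min at baseline (DIV 13 or 15), then 40 min after compound (0.03-40 uM), at 37 C. Well value is SD across electrodes of spikes-in-bursts/total spikes; endpoint is percent change, DMSO-referenced.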

[18] = CCTE_Shafer_MEA_acute_per_network_burst_spike_number_mean: CCTE's Neural Acute Assay for Average Number of Spikes in a Network Burst, Shafer Lab (AID 2284019);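 as to AC50: curve fitted for loss of signal so actives reduce spikes per network burst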
In short: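 Primary rat cortical neurons on 16-electrode MEA wells, DIV 13 or 15, 37 C; 40-min baseline then 40-min recording with compound (0.03-40 uM). Spikes per network burst (total spikes/number of bursts) expressed as percent change from baseline, DMSO reference.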

CCc1cc(Cc2cc(CC)cc(C(C)(C)C)c2O)c(O)c(C(C)(C)C)c1
AC50 [1]: 62.2 µM (active) | AC50 [2]: 77.1 µM (active) | AC50 [3]: 50 µM (active) | AC50 [4]: 91.2 µM (active) | outcome [5]: inactive | outcome [6]: inactive

CCCCCCCCSCCO
AC50 [1]: 59 µM (active) | outcome [2]: inactive | outcome [4]: inactive

CC(C)CCCCCCc1ccc(OCCOCCO)cc1
outcome [1]: inactive | outcome [3]: inactive

CC(C)CCCCCCCCCCCCCCC(=O)O
AC50 [7]: 72.8 µM (active) | outcome [5]: inactive | outcome [6]: inactive | outcome [8]: inactive

CC(=O)Nc1ccc(C(=O)CCl)cc1
AC50 [9]: 69.1 µM (active) | outcome [5]: inactive | outcome [6]: inactive | outcome [8]: inactive

CCCCC(CC)COC(=O)c1ccc(O)cc1 (stereo not given)
AC50 [7]: 85.4 µM (active)

CC(C=O)Cc1ccc(C(C)(C)C)cc1 (stereo not given)
outcome [1]: inactive | outcome [2]: inactive | outcome [3]: inactive | outcome [4]: inactive | outcome [5]: inactive | outcome [6]: inactive | outcome [8]: inactive

C[C@H](CCC(=O)NCC(=O)O)[C@H]1CC[C@H]2[C@@H]3[C@H](O)C[C@@H]4C[C@H](O)CC[C@]4(C)[C@H]3C[C@H](O)[C@]12C
outcome [10]: inactive | outcome [9]: inactive | outcome [5]: inactive | outcome [6]: inactive

CCCCCCCCC=CCCCCCCCC1=NCCN1CCO
AC50 [7]: 36.3 µM (active) | AC50 [1]: 93 µM (active) | AC50 [2]: 13.3 µM (active) | outcome [3]: inactive | AC50 [4]: 13.7 µM (active)

CN(C)C(=S)SC(=S)N(C)C
outcome [11]: inactive | outcome [12]: inactive | outcome [13]: inactive | outcome [14]: inactive | outcome [15]: inactive | outcome [16]: inactive | outcome [17]: inactive | outcome [18]: inactive

OCc1cccc(Oc2ccccc2)c1
outcome [1]: inactive | outcome [3]: inactive | outcome [4]: inactive | outcome [5]: inactive | outcome [6]: inactive | outcome [8]: inactive

COCCc1ccc(OCC(O)CNC(C)C)cc1 (stereo not given)
outcome [11]: inactive | outcome [12]: inactive | outcome [5]: inactive | outcome [6]: inactive | outcome [8]: inactive | outcome [13]: inactive | outcome [14]: inactive | outcome [15]: inactive | outcome [16]: inactive | outcome [17]: inactive | outcome [18]: inactive

CC(=O)O[C@H]1C[C@@H]2CC[C@@]1(C)C2(C)C
outcome [1]: inactive | outcome [3]: inactive

CCCCCCC(CO)CCCC (stereo not given)
AC50 [11]: 5.36 µM (active) | AC50 [12]: 5.36 µM (active) | outcome [13]: inactive | outcome [14]: inactive | AC50 [15]: 15 µM (active) | AC50 [16]: 4.14 µM (active) | outcome [17]: inactive | AC50 [18]: 0.0509 µM (active)

BrCc1cccc(Oc2ccccc2)c1
outcome [1]: inactive | outcome [2]: inactive | outcome [3]: inactive | outcome [4]: inactive

Reference: PubChem BioAssay (EPA / NIEHS)
